{
  "source": "PubChem BioAssay (Tox21)",
  "note": "Inconclusive results are not listed. Unmarked numbers belong to inactive results. Activity calls are given as the source filed them. The call rests on the fitted dose curve; in most records, active means well fitted cell-killing curve with a large enough effect in the repeat runs; inconclusive means weak or mixed curves; inactive means flat fitted curve, though single readings scatter. On the % scale 0 is the no-effect control and ±100 the full control effect; potency means the concentration at half of the fitted maximal effect.",
  "data": [
    {"assay": "qHTS RealTime-Glo MT Cell Viability Assay in HepG2 cells - 8 hour (AID 1224873); further: nearly all actives have a fitted effect of over 55% in size", "details": "RealTime-Glo luminescence; series mostly up to 76.8 µM; viability change, negative = cytotoxic: at the top concentration", "text": "National Center for Advancing Translational Sciences [NCATS]\nNIH Chemical Genomics Center [NCGC]\nU.S. Environmental Protection Agency [EPA]\nNational Institutes of Environmental Health Sciences [NIEHS]\nNational Toxicology Program [NTP]\nU.S. Food and Drug Administration [FDA]\nMeasure of cell viability is critical in the cell-base assay. Analysis of cell viability is necessary for the characterization of cell responses to cytotoxic drugs and environmental stress. A RealTime-Glo MT Cell Viability Assay to monitor cell viability in real time of continues cell culture during 40 hours of compound treatment was used to screen Tox21 10K library compounds in HepG2 cells. The RealTime-Glo MT Cell Viability Assay is a nonlytic, homogeneous, bioluminescent method to measure cell viability in real time using a simple, plate-based method. The assay involves adding NanoLuc luciferase and a cell-permeant prosubstrate to cells in culture. Viable cells reduce the proprietary prosubstrate to generate a substrate for NanoLuc luciferase. This substrate diffuses from cells into the surrounding culture medium, where it is rapidly used by the NanoLuc Enzyme to produce a luminescent signal. The signal correlates with the number of viable cells, making the assay well suited for cytotoxicity studies.\nTox21 Assay Protocol Summary:\nThe mixture of HepG2 cell suspension and reagents were dispensed at 600cells/6 ul/well in 1536-well tissue culture treated black solid bottom plates using a Multidrop dispenser. After the assay plates were incubated at a 37 C/5% CO2 incubator for 5 hours, 23 nL of compounds dissolved in DMSO, positive and negative controls was transferred to the assay plate by a pintool work station. The plates were incubated at 37 C for 40 hours. The luminescence intensity were measured at 0h, 8h, 16h, 24h, 32h and 40h time points using ViewLux plate reader during compound treatment.", "values": [
      {"smiles": "CC(C)=CCC[C@H](C)CC=O", "viability change, negative = cytotoxic": "0.127%"},
      {"smiles": "CN1CC[C@H](c2c(O)cc(O)c3c(=O)cc(-c4ccccc4Cl)oc23)[C@H](O)C1", "viability change, negative = cytotoxic": "-4.93% [at 35.3 µM]"},
      {"smiles": "N#Cc1ccc(C/C(=N/NC(=O)Nc2ccc(OC(F)(F)F)cc2)c2cccc(C(F)(F)F)c2)cc1", "viability change, negative = cytotoxic": "-23.8%"},
      {"smiles": "CCCCCCCCSCc1cc(C)c(O)c(CSCCCCCCCC)c1", "viability change, negative = cytotoxic": "-0.0166%"},
      {"smiles": "CCCCCCCCCCCCS(=O)(=O)Cl", "viability change, negative = cytotoxic": "-5.43% [at 15.8 µM]"},
      {"smiles": "O=C(NCc1ncc(C(F)(F)F)cc1Cl)c1c(Cl)cccc1Cl", "viability change, negative = cytotoxic": "0.648%"},
      {"smiles": "Cn1ccnc1", "viability change, negative = cytotoxic": "7.37%"},
      {"smiles": "Nc1cc([N+](=O)[O-])cc(Cl)c1O", "viability change, negative = cytotoxic": "-8.13%"},
      {"smiles": "N#CCCOCCC#N", "viability change, negative = cytotoxic": "-16.1%"},
      {"smiles": "CC(C=O)c1ccccc1", "note": "(stereo not given)", "viability change, negative = cytotoxic": "-0.998%"},
      {"smiles": "CC(C)C(=O)C(C)C", "viability change, negative = cytotoxic": "0.57%"},
      {"smiles": "Cc1ccc(N=Nc2c(O)ccc3ccccc23)c(C)c1", "viability change, negative = cytotoxic": "-1.2% [at 35.3 µM]"},
      {"smiles": "Cc1cc(C)c(O)c(C(C)(C)C)c1", "viability change, negative = cytotoxic": "-22.1%"},
      {"smiles": "CCNc1nc(NC(C)(C)C)nc(OC)n1", "viability change, negative = cytotoxic": "2.81%"},
      {"smiles": "Oc1ccc(Cl)cc1C1CCCC1", "viability change, negative = cytotoxic": "-18.8%"},
      {"smiles": "Cc1ccc(Cl)c(N)c1Cl", "viability change, negative = cytotoxic": "-10.3%"},
      {"smiles": "C=COCCCC", "viability change, negative = cytotoxic": "-10.2%"},
      {"smiles": "O=c1[nH]cccc1O", "viability change, negative = cytotoxic": "0.448%"},
      {"smiles": "Cc1ccc(C=O)cc1", "viability change, negative = cytotoxic": "0.441% [at 35.3 µM]"},
      {"smiles": "Cn1c(=O)[nH]c2ncn(C)c2c1=O", "viability change, negative = cytotoxic": "2.1%"},
      {"smiles": "Nc1cc([N+](=O)[O-])ccc1Cl", "viability change, negative = cytotoxic": "-0.0706%"},
      {"smiles": "O=C1OC(O)C(C(Cl)Cl)=C1Cl", "note": "(stereo not given)", "viability change, negative = cytotoxic": "-16.3%"},
      {"smiles": "CCn1c2ccccc2c2ccccc21", "viability change, negative = cytotoxic": "-2.18%"},
      {"smiles": "Cc1ccc2nc(-c3ccc(N)cc3)sc2c1S(=O)(=O)O", "viability change, negative = cytotoxic": "2.47% [at 35.3 µM]"},
      {"smiles": "C1=CCCC1", "viability change, negative = cytotoxic": "-0.293%"},
      {"smiles": "C/C=C/C(=O)C1=C(C)C=CCC1(C)C", "viability change, negative = cytotoxic": "3.58%"},
      {"smiles": "CN(C[C@@H](CC[N+]12CCC(C3CCCCC3)(CC1)CC2)c1ccc(Cl)c(Cl)c1)C(=O)c1cc(C(F)(F)F)cc(C(F)(F)F)c1", "Potency": "24.5 µM (active)"},
      {"smiles": "Brc1cc(Br)cc(Br)c1", "viability change, negative = cytotoxic": "0.664%"},
      {"smiles": "C=CC(C)(C)O", "viability change, negative = cytotoxic": "0.695%"},
      {"smiles": "CCSCC", "viability change, negative = cytotoxic": "2.32%"},
      {"smiles": "O=C(Nc1ccccc1)c1cc(Cl)ccc1O", "viability change, negative = cytotoxic": "-13.3%"},
      {"smiles": "CC(=O)CC(N)=O", "viability change, negative = cytotoxic": "-1.3%"},
      {"smiles": "Cc1cc(F)ccc1-c1cc(N2CC[C@@H](O)[C@H]2CO)ncc1N(C)C(=O)C(C)(C)c1cc(C(F)(F)F)cc(C(F)(F)F)c1", "Potency": "38.3 µM (active)"},
      {"smiles": "CCOC=C(C(=O)OCC)C(=O)OCC", "viability change, negative = cytotoxic": "2.19%"},
      {"smiles": "CC(C)(C)c1ccc(OC2CCCCC2O)cc1", "note": "(stereo not given)", "viability change, negative = cytotoxic": "-14.3%"},
      {"smiles": "CC(C)(C)C1=CC(=O)C(C(C)(C)C)=CC1=O", "viability change, negative = cytotoxic": "-14% [at 35.3 µM]"},
      {"smiles": "Nc1ccc(Cl)c([N+](=O)[O-])c1", "viability change, negative = cytotoxic": "0.824%"},
      {"smiles": "NC(=O)C1CO1", "note": "(stereo not given)", "viability change, negative = cytotoxic": "2.47%"},
      {"smiles": "CCCCCCCCCC[N+](C)(CCCCCCCCCC)CCC[Si](OC)(OC)OC", "Potency": "49 µM (active)"},
      {"smiles": "CCOc1nc(F)cc2nc(S(=O)(=O)Nc3c(Cl)cccc3C(=O)OC)nn12", "viability change, negative = cytotoxic": "-1.06%"}
    ]}
  ]
}
